INS-1E GSIS act: primary screen for activators of insulin secretion dependent on glucose, INS-1E cells, GLuc reporter luminescence. 370,000 tested, 0.61% active. INS-1E GLuc reporter insulin secretion, 2-3 h. activation, % at 16.6 µM;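 active = lowest replicate activation of at least 40%, so every replicate reaches that level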;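 also: 0% = median of neutral control wells and 100% = median of IBMX positive control wells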
Wnt act: activates Wnt/beta-catenin signaling in a reporter cell assay; 300,000 tested, 1.2% active; activation, % at 9.35 µM; activator, plate reader; in the data active = activation above about 30%, passing the limit was not always enough;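 also: 0% = neutral control wells and 100% = positive control wells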
F508del corr: correctors of CFTR F508del function in bronchial epithelial cells; CFBE cells, YFP halide quenching; stimulated with forskolin plus potentiator P3; % fluorescence drop versus neutral controls; activity (quench increase), % at 7.58 µM; 350,000 tested, 0.36% active; AID 720511;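 active = mean added fluorescence quench of at least 8% versus neutral control, with both replicates also reaching 8%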;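 also: cells transiently co-express mutant CFTR-F508del with the halide-sensitive YFP; corrector assay measuring rescue of mutant channel to the surface after 24 h compound exposure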
MITF act: MITF TRPM1 promoter activation in melanoma cells | SK-MEL-5 TRPM1-promoter luciferase, 24 h; % of positive control, neutral wells = 0 | activation, % at 12.5 µM | 300,000 tested, 0.75% active | AID 588334;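 active = mean activation of at least 80% with every replicate also reaching 80%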;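 also: 0% = neutral control wells and 100% = parthenolide positive control wells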
Env fusion inh: HIV envelope-mediated fusion inhibition | HeLa-JRFL Env/CEM21 cell fusion, luciferase | inhibition, % at 12.3 µM | 360,000 tested, 1.1% active | AID 651610;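 active = mean replicate inhibition score of at least 50 and every replicate individually at or above 50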;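 also: 0% = plate neutral controls and 100% = maraviroc near 300 nM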
* marks the source's active call; other numbers are inactive results; i = inactive; / = no result shown; [ ] = dose if it differs, or a comment. A selection: hits, their analogues and other compounds. The true share with any hit is near 2.7%.

SMILES	INS-1E GSIS act	Wnt act	F508del corr	MITF act	Env fusion inh
Cc1ccc(Cn2ccc(-c3cnc(-c4ccccc4)s3)n2)cc1	/	/	/	57	/
Cc1noc(C)c1NC(=O)Nc1ccc2c(c1)C(=O)N([C@@H](C)CO)C[C@@H](C)[C@@H](CN(C)Cc1ccc3c(c1)OCO3)OCCCC[C@@H](C)O2	-3	/	-1	/	-9[16.7 µM]
O=[N+]([O-])c1ccccc1S(=O)(=O)Nc1cccc(-c2ccc(N3CCOCC3)nn2)c1	29	2	-4	36	-15
C[C@@H]1CCCCO[C@@H](CN(C)Cc2ccc(C(F)(F)F)cc2)[C@@H](C)CN([C@@H](C)CO)C(=O)c2cc(NC(=O)Nc3ccc4c(c3)OCO4)ccc2O1	-12	/	1	/	5[16.7 µM]
CCc1ccc(NC(=O)c2cccnc2)cc1	/	53*	/	74	2
CCOC(=O)c1ccc(NC(=O)c2ccco2)cc1	0	21	-2	75	-74
COc1ccc2c3c([nH]c2c1)[C@@H](CO)N(C(=O)NC(C)C)CC31CCN(Cc2ccccc2)CC1	1	/	-2	/	/
CN(C)C(=O)[C@H]1[C@H](CO)[C@H]2Cn3c(ccc(-c4ccccc4F)c3=O)[C@@H]1N2C	14	/	-3	/	/
CCOC(=O)c1c(S(=O)(=O)NCCc2ccc(OC)c(OC)c2)c(C)n(C)c1C	51*	1	6	3	5
COc1ccc(C(=O)COC(=O)c2sccc2C)cc1OC	/	45*	-1	103*	/
O=C(NC[C@H]1CC[C@H]2[C@H](CN2C(=O)Cc2ccncc2)O1)C1CCOCC1	/	/	1	/	/
O=C(Nc1nccs1)c1ccc(-c2cccc([N+](=O)[O-])c2)o1	15	60*	2	59	-74
COc1cccc(NC(=O)N[C@H]2CC[C@H](CC(=O)NCc3ccncn3)O[C@H]2CO)c1	11	/	1	/	-2[16.7 µM]
Cc1cc(C(F)(F)F)c(C#N)c(SCC(=O)Nc2nc3ccccc3s2)n1	-29	/	/	-23	-241
C[C@@H]1CN([C@@H](C)CO)C(=O)c2cc(C3=CCCCC3)cnc2O[C@@H]1CN(C)C(=O)c1ccccn1	15	/	-1	/	-24[16.7 µM]
C[C@@H]1CN([C@H](C)CO)C(=O)c2cc(NS(=O)(=O)c3cn(C)cn3)ccc2O[C@@H](C)CCCCO[C@H]1CN(C)Cc1ccccc1	24	/	-2	/	5[16.7 µM]
CN1CCN(c2ccc(NC(=O)c3ccco3)cc2Cl)CC1	5	19	-1	15	-47
CC(Nc1nc(-c2ccc(F)cc2)cs1)c1nc2cc(C(F)(F)F)ccc2n1CCCO (stereo unspecified)	/	-2	-1	-8	75*
COc1ccc(CN(C)C[C@@H]2Oc3c(NS(=O)(=O)c4cn(C)cn4)cccc3C(=O)N([C@H](C)CO)C[C@@H]2C)cc1	3	/	0	/	/
CNC(=O)/C=C/c1cccc(C(F)(F)F)c1	-3	-1	4	11	5
O=C(Nc1cnn(Cc2ccc(Cl)cc2Cl)c1)c1cc(-c2cccs2)on1	/	/	/	-14	-60
COc1ccc(-c2c(-c3cc(OC)cc(OC)c3)n(C)c3ccc(-c4ccc5[nH]ccc5c4)cc23)cc1	6	-8	-3	-5	3
CC1CCN(C(=O)c2cc3nc(-c4ccccc4)cc(-c4ccccc4)n3n2)CC1	-42	-3	/	5	77*
Cc1ccc(-n2nnnc2SCn2nnc3ccccc3c2=O)c(C)c1	-32	/	/	-8	75*
CC(C)n1c(NCCc2ccccc2)nc2c1c(=O)n(C)c(=O)n2C	/	-5	/	14	110*
SMILES	INS-1E GSIS act	Wnt act	F508del corr	MITF act	Env fusion inh
CC(C)NC(=O)N(C)C[C@H]1Oc2ccccc2C(=O)N(C)C[C@@H]1C	11	/	/	/	/
Cc1ccccc1-c1nnc(-c2cccc3ccccc23)o1	1	55*	0	27	-207
COc1cc(C=NN=c2sc3ccccc3n2C)ccc1OCCO	/	34*	0	/	-65
Cc1cc(NC(=O)c2ccc(-c3ccccc3[N+](=O)[O-])o2)no1	6	-3	-2	/	/
Cc1ccc(C(=O)NCCc2ccc(F)cc2)s1	5	42*	-1	89*	-19
Cc1cc(/C=C2/SC(=O)N(CC(=O)N3CCOCC3)C2=O)c(C)n1-c1ccccc1F	52*	-2	-1	19	-13
CCOC(=O)CSc1nc2cc(OC)ccc2cc1C#N	/	67*	/	111*	i
COC(=O)[C@]12C[C@H](CC(=O)N3CCCCC3)C(=O)N(CCC3=CCCCC3)C1=C[C@H](C(C)(C)C)O[C@@H]2C	20	-12	-1	/	27
COc1ccccc1-c1nnc(Sc2nc([N+](=O)[O-])nn2C)o1	18	/	/	-57	126*
COc1ccc(NC(=O)N(C)C[C@@H]2Oc3ccc(NS(=O)(=O)c4c(C)noc4C)cc3C(=O)N([C@H](C)CO)C[C@H]2C)cc1	-2	/	0	/	/
Cc1ccc(-n2c(-c3ccccc3)c[n+]3c2CCC3)cc1	-31	-1	-4	-26	62*
CC(C)=CCC[C@H](C)C[C@@H]1Cc2[nH]c(=S)[nH]c(=O)c2[C@@H](c2ccc(F)cc2)O1	255*	3	-3	/	0
O=c1c2ccccc2oc2ccccc12	15	-1	2	/	/
O=C(CN1C(=O)CCC1=O)Nc1nc(-c2nc3ccccc3s2)cs1	/	10	-2	92*	20
COc1ccc(C(=O)c2c3ccccc3[n+]([O-])n2CCCN)cc1	-1	-3	1	3	-1
COc1ccccc1/C=C/C(=O)Nc1ccc2c(c1)CCC2	-41	28	/	114*	-135
Cc1ccc(S(=O)(=O)N[C@H]2C=C[C@@H](CC(=O)NCc3ccncn3)O[C@@H]2CO)cc1	22	/	-3	/	-1[16.7 µM]
Cc1cccc(/C=N/N2CCN(c3ccccc3)CC2)c1	-15	20	/	100*	-197
Cc1nn(-c2ccccc2)c2c1C(O)CC(C)(C)C2 (stereo unspecified)	67*	0	-3	-6	-6
CCOC(=O)Cn1c(S(=O)(=O)Cc2ccccc2Cl)nc(-c2ccccc2)c1-c1ccccc1	8	-3	1	2	/
Cc1cc(CCNC=O)c(C)c2c1oc1ccccc12	57*	24	3	45	27
C[C@H]1CCCCO[C@H](CN(C)C(=O)NC2CCCCC2)[C@@H](C)CN([C@@H](C)CO)C(=O)c2cc(NC(=O)CCCN(C)C)ccc2O1	14	/	0	/	3[16.7 µM]
O=C1CCCN1c1ccc(S(=O)(=O)NCCOc2ccccc2)cc1	/	-8	/	-15	30
COc1ccc(NC(=O)Nc2ccc(F)cc2F)cc1	4	/	-4	92*	-32
O=C(N[C@@H]1CC[C@@H](CCn2cc(C3(O)CCCC3)nn2)O[C@H]1CO)C1CC1	19	/	0	/	-8[16.7 µM]
c1ccc(-c2noc(CCC3CCCC3)n2)cc1	22	6	-2	102*	-15
Fc1ccc(NC(=S)NNc2ncc(C(F)(F)F)cc2Cl)c(F)c1	-39	-5	1	-62	70*

Screens: PubChem BioAssay, Broad Institute
